The source of these data is PubChem BioAssay (EPA / NIEHS).

Results filed as inconclusive are left out. Active and inactive are the calls of the source. How the source made its calls, unless noted: active means hit-call score of the fitted dose curve at least 0.9, where 1 is the maximum; inconclusive means response in the unintended direction; inactive means score below 0.9.

Test [1] addresses Retinoic acid receptor alpha (Homo sapiens) (UniProt P10276). The test can be described thus: ATG_DR5_RAR_CIS: Attagene CIS-FACTORIAL HepG2 Assay for human Retinoic Acid Receptor Alpha (RARE), DR5 submotif (AID 2282934; active means hit-call score of the fitted dose curve at least 0.9, where 1 is the maximum; inactive means score below 0.9). Particulars: HepG2 Attagene cis-factorial RARE DR5 reporter, mRNA; actives raise or lower the signal. Put shortly:
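Transient MRTU transfection of HepG2; 24 h compound treatment; TriZol RNA, oligo(dT) RT, PCR, FAM labelling, capillary electrophoresis. Bidirectional fit vs DMSO. Endogenous TF activity at DR5 RARE.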

Test [2] concerns the target Bile acid receptor (Homo sapiens) (UniProt Q96RI1). In words: ATG_IR1_CIS: Attagene CIS-FACTORIAL HepG2 Assay for human Nuclear Receptor Subfamily 1 Group H Member 4 (NR1H4), IR1 submotif (AID 2282946; active means hit-call score of the fitted dose curve at least 0.9, where 1 is the maximum; inactive means score below 0.9). Conditions: IR1 reporter transcription, actives raise or lower the signal. The essentials:
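HepG2 cells transiently transfected with multiplexed cis-element reporter units read endogenous transcription factor activity. After 24 h compound exposure, reporter mRNA was quantified by RT-PCR, fluorescent labelling, HpaI digestion and capillary electrophoresis; bidirectional fitting versus DMSO baseline.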

Test [3] can be described thus: ATG_PPRE_CIS: Attagene CIS-FACTORIAL HepG2 Assay for human Peroxisome Proliferator-activated Response Element (PPRE) (AID 2282958; active means hit-call score of the fitted dose curve at least 0.9, where 1 is the maximum; inactive means score below 0.9). Conditions: HepG2 PPRE cis-element reporter, Attagene transcription factor profiling; actives raise or lower the signal. The essentials:
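PPRE activity in HepG2: transient cis-reporter transfection, 24 h compound incubation, reporter mRNA by RT-PCR and CE fluorescence; gain/loss fitted against DMSO.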

The target of test [4] is Nuclear receptor subfamily 1 group I member 3 (Homo sapiens) (UniProt Q14994). The test can be described thus: ATG_CAR_TRANS: Attagene TRANS-FACTORIAL HepG2 Assay for human Constitutive Androstane Receptor (CAR) (AID 2282969).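 Further: activators raise reporter mRNA above DMSO so AC50 marks induction.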 Conditions: HepG2 Attagene TRANS-FACTORIAL CAR reporter. The essentials: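 Signal is reporter mRNA induction relative to DMSO, measured 24 h after dosing by RT-PCR with fluorescent primer extension and capillary electrophoresis. Human HepG2 liver cells carried transiently transfected chimeric NR-Gal4/GAL4-UAS reporter constructs.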
Chain of Nuclear receptor subfamily 1 group I member 3 (Homo sapiens) (Q14994 whole entry, looked up, the tested form may be a part): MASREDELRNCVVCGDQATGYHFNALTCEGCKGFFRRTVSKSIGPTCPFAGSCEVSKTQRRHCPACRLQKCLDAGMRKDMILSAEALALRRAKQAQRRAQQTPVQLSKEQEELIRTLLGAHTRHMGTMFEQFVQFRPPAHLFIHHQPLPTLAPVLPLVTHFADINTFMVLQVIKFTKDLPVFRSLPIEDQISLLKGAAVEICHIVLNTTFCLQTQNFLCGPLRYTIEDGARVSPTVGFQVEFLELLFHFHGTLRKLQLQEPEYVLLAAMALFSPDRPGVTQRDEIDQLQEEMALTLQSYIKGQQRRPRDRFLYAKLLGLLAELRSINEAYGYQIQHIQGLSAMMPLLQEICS

Test [5] has as its target Nuclear receptor subfamily 4 group A member 2 (Homo sapiens) (UniProt P43354). In words: ATG_NURR1_TRANS: Attagene TRANS-FACTORIAL HepG2 Assay for human Nuclear Receptor Related Protein 1 (NURR1) (AID 2282985). Particulars: HepG2 Attagene TRANS reporter, mRNA readout. Put shortly: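 Reporter transcript induction, measured by RT-PCR with fluorescent labelling, HpaI digestion and capillary electrophoresis, after 24 hr dosing of human HepG2 cells transiently expressing an exogenous NR-Gal4 fusion with GAL4-UAS-driven reporters; DMSO as baseline.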

Test [6] concerns the target human Peroxisome Proliferator-activated Receptor delta (PPARd), PPARD (gene 5467) (UniProt Q03181). In words: ATG_PPARd_TRANS: Attagene TRANS-FACTORIAL HepG2 Assay for human Peroxisome Proliferator-activated Receptor delta (PPARd) (AID 2283002). Put shortly: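 Transient HepG2 transfection (multiple GAL4-UAS RTUs, chimeric receptor-Gal4); 24 h dosing; total RNA → oligo(dT) RT → PCR → 6-FAM primer extension → HpaI cut → CE. Positive direction vs DMSO.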

The target in test [7] is Nuclear receptor subfamily 1 group I member 2 (Homo sapiens) (UniProt O75469). The test can be described thus: ATG_PXR_TRANS: Attagene TRANS-FACTORIAL HepG2 Assay for human Pregnane X Receptor (PXR) (AID 2283008). Put shortly:
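HepG2 transfected (FuGene 6) with GAL4-UAS reporter units + PXR-Gal4 chimera; dosed 24 h. Total RNA → oligo(dT) RT → PCR → 6-FAM primer extension → HpaI cut → CE. Gain-of-signal vs DMSO.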

The target of test [8] is human RAR-related Orphan Receptor beta (RORb), RORB (gene 6096) (UniProt Q92753). The test can be described thus: ATG_RORb_TRANS: Attagene TRANS-FACTORIAL HepG2 Assay for human RAR-related Orphan Receptor beta (RORb) (AID 2283010). Put shortly:
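Read-out is reporter mRNA induction, quantified by RT-PCR with fluorescent capillary electrophoresis, 24 h post-dose in transiently transfected HepG2 expressing exogenous NR-Gal4 chimera. Activity fitted upward versus DMSO.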

The target of test [9] is human Vitamin D Receptor (VDR), VDR (gene 7421) (UniProt P11473). The test can be described thus: ATG_VDR_TRANS: Attagene TRANS-FACTORIAL HepG2 Assay for human Vitamin D Receptor (VDR) (AID 2283022). The essentials:
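Transactivation by an exogenous VDR-Gal4 chimera in transiently transfected HepG2 cells was measured as reporter transcript level 24 hours after chemical treatment. RT-PCR products were analysed by capillary electrophoresis and fitted in the positive direction relative to DMSO.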

Test [10] in a line: TOX21_p53_BLA_p3_viability: Viability Assessment in the Tox21 HCT-116 p53 Agonism Beta-lactamase Assay, Phase 3 (AID 2283593).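 Further: cells exposed to compound for 16 h before reading.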 Put shortly: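 Cellular ATP was quantified by CellTiter-Glo luminescence, read after 30 min at room temperature. Beforehand, HCT116 cells (4000/well) received compound 5 h post-seeding, 217-fold diluted from DMSO, then incubated 16 h at 37C.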
A short description of test [11]: ATG_M_19_TRANS: Attagene TRANS-FACTORIAL HepG2 Assay for M19 Transcription Factor (Internal Marker) (AID 2282974). Conditions: HepG2 Attagene TRANS-FACTORIAL M19 internal marker reporter. Put shortly: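 Transfected HepG2 (GAL4-UAS MRTUs), 24 h compound, TriZol RNA, DNase-treated RT, reporter PCR, FAM label, HpaI digest, CE fluorescence; gain vs DMSO.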
Test [12] deals with human RAR-related Orphan Receptor gamma (RORg), RORC (gene 6097) (UniProt P51449). The test can be described thus: ATG_RORg_TRANS: Attagene TRANS-FACTORIAL HepG2 Assay for human RAR-related Orphan Receptor gamma (RORg) (AID 2283011). The essentials:
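Reporter transcripts from a transfected RORg-GAL4 chimera in HepG2 cells were quantified 24 h after dosing by RT-PCR, 6-FAM labelling, HpaI digestion and capillary electrophoresis; increases over DMSO baseline were fitted.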

Test [13] can be described thus: ATG_XTT_Cytotoxicity: Cytotoxicity Assessment in the Attagene TRANS-FACTORIAL HepG2 Assay (AID 2283584). The essentials: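 Viability endpoint from XTT after 24 h chemical exposure of reporter-transfected human HepG2 liver cells; signal loss fitted relative to DMSO negative control.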
In test [14] the target is Oxysterols receptor LXR-alpha (Homo sapiens) (UniProt Q13133). In words: ATG_LXRa_TRANS: Attagene TRANS-FACTORIAL HepG2 Assay for human Liver X Receptor alpha (LXRa) (AID 2282980). Particulars: HepG2 Attagene TRANS reporter, LXRa transactivation. Put shortly:
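Chemical-induced reporter mRNA measured by RT-PCR with fluorescent labelling and capillary electrophoresis after 24 h dosing of transiently transfected HepG2 cells expressing exogenous NR-Gal4 chimeras; increases scored against DMSO baseline.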

The target in test [15] is human Peroxisome Proliferator-activated Receptor alpha (PPARa), PPARA (gene 5465) (UniProt Q07869). In words: ATG_PPARa_TRANS: Attagene TRANS-FACTORIAL HepG2 Assay for human Peroxisome Proliferator-activated Receptor alpha (PPARa) (AID 2283001). The essentials:
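Reporter transcripts quantified by RT-PCR plus capillary electrophoresis after 24 h treatment, fitted upward relative to DMSO. Cells: human HepG2 transiently carrying multiple GAL4-UAS reporter units driven by NR-Gal4 chimeras.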

Test [16] is described as follows: CCTE_Harrill_HTTr_Viability_MCF7: CCTE's 6-hour Cell Viability Assessment for the High-Throughput Transcriptomics (HTTr) Platform, in MCF-7 cells cultured in DMEM + 10% fetal bovine serum, Harrill Lab (AID 2284010; active means hit-call score of the fitted dose curve at least 0.9, where 1 is the maximum; inactive means score below 0.9). Put shortly: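 Propidium iodide exclusion, imaged by high-content analysis, gauged viability after a six-hour exposure across eight concentrations. Cells were MCF-7 grown in DMEM with 10% fetal bovine serum; fits run in both directions against DMSO.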

Test [17] can be described thus: CCTE_Harrill_HTTr_Apoptosis_MCF7: CCTE's 6-hour Apoptosis Assessment for the High-Throughput Transcriptomics (HTTr) Platform, in MCF-7 cells cultured in DMEM + 10% fetal bovine serum, Harrill Lab (AID 2284011; active means hit-call score of the fitted dose curve at least 0.9, where 1 is the maximum; inactive means score below 0.9). Put shortly: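 High-content imaging of CellEvent Caspase 3/7 Green signal follows a six-hour exposure, with eight concentrations per chemical. MCF-7 cells grown in DMEM plus 10% fetal bovine serum; activity fitted in both directions against DMSO.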

Test [18] deals with Glucocorticoid receptor (Homo sapiens) (UniProt P04150). The test can be described thus: ATG_GR_TRANS: Attagene TRANS-FACTORIAL HepG2 Assay for human Glucocorticoid Receptor (GR) (AID 2282978).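 Further: activators score as hits since higher reporter transcript over DMSO is fitted.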 Particulars: HepG2 Attagene TRANS GR reporter, mRNA transcription. The essentials: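 After 24 h incubation with test chemical, transfected HepG2 cells were lysed for RNA; reporter cDNA was amplified, FAM-labelled, HpaI-digested and sized on a capillary analyser. Signal gain relative to DMSO was scored.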

A short description of test [19]: ATG_NF_kB_CIS: Attagene CIS-FACTORIAL HepG2 Assay for human Nuclear Factor Kappa B (NF-kB) (AID 2282991; active means hit-call score of the fitted dose curve at least 0.9, where 1 is the maximum; inactive means score below 0.9). Particulars: HepG2 Attagene cis-factorial NF-kB reporter mRNA; actives raise or lower the signal. Put shortly:
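Fluorescence of labelled RT-PCR products separated by capillary electrophoresis gives reporter mRNA levels from transfected HepG2 cells exposed 24 h; values are fitted in both directions relative to DMSO.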

In test [20] the target is Retinoic acid receptor RXR-alpha (Homo sapiens) (UniProt P19793). The test can be described thus: ATG_RXRa_TRANS: Attagene TRANS-FACTORIAL HepG2 Assay for human Retinoid X Receptor alpha (RXRa) (AID 2283012). Put shortly: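 TRANS format reporting activity of exogenous RXRa-Gal4 chimera in transiently transfected HepG2, 24 h exposure. Reporter transcripts quantified by RT-PCR with capillary electrophoresis, with gain of signal scored relative to DMSO.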
Chain of Retinoic acid receptor RXR-alpha (Homo sapiens) (P19793 whole entry, looked up, the tested form may be a part): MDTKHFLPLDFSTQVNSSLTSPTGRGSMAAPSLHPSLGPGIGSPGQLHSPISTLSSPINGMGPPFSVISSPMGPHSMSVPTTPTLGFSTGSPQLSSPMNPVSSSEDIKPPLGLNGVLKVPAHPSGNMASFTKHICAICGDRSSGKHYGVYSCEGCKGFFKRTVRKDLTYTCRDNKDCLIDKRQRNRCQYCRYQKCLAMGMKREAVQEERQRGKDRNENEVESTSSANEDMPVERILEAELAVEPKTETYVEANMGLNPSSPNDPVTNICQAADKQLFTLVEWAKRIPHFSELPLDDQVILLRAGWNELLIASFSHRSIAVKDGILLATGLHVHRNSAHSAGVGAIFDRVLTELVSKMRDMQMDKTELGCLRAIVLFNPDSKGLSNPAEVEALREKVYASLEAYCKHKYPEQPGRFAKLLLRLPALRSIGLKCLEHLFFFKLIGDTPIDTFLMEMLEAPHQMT

What is called AC50 is the midpoint of the concentration-response curve, whichever way the signal moves.

Chain of human Peroxisome Proliferator-activated Receptor delta (PPARd), PPARD (gene 5467) (Q03181 whole entry, looked up, the tested form may be a part): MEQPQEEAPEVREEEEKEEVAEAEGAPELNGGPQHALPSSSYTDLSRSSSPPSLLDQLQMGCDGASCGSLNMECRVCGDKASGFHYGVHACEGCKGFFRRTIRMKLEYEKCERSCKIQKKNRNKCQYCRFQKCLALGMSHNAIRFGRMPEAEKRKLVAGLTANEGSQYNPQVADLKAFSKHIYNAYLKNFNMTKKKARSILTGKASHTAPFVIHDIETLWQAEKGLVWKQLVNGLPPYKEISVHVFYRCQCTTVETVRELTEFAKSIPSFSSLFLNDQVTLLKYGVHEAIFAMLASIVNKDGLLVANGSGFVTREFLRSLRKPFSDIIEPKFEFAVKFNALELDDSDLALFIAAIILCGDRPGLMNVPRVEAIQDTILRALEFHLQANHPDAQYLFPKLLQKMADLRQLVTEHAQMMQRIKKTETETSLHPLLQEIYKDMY
Chain of human Vitamin D Receptor (VDR), VDR (gene 7421) (P11473 whole entry, looked up, the tested form may be a part): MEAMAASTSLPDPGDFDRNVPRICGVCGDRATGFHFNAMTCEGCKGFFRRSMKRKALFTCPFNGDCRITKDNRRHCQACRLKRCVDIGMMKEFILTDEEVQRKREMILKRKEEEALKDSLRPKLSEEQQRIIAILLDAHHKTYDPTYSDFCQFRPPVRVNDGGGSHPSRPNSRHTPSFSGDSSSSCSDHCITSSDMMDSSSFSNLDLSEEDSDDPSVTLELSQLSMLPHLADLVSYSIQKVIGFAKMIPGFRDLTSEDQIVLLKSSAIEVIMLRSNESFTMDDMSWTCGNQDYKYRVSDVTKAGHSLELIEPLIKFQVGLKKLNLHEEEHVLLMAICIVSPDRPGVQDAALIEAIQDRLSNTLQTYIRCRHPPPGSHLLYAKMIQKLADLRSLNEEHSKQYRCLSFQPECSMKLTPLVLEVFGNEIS
Chain of human Peroxisome Proliferator-activated Receptor alpha (PPARa), PPARA (gene 5465) (Q07869 whole entry, looked up, the tested form may be a part): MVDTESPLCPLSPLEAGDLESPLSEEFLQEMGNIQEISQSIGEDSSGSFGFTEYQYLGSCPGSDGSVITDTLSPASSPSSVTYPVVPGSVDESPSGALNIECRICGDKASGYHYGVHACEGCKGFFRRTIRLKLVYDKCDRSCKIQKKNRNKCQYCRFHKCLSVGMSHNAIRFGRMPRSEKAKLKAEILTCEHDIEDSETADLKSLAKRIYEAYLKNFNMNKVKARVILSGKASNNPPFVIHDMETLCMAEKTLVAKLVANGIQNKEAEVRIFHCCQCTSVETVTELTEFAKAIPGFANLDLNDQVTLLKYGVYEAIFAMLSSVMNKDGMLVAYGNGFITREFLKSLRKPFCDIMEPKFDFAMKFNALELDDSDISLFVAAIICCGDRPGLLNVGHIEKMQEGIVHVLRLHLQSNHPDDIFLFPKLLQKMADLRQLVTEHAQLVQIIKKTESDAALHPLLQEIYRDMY
Chain of Nuclear receptor subfamily 4 group A member 2 (Homo sapiens) (P43354 whole entry, looked up, the tested form may be a part): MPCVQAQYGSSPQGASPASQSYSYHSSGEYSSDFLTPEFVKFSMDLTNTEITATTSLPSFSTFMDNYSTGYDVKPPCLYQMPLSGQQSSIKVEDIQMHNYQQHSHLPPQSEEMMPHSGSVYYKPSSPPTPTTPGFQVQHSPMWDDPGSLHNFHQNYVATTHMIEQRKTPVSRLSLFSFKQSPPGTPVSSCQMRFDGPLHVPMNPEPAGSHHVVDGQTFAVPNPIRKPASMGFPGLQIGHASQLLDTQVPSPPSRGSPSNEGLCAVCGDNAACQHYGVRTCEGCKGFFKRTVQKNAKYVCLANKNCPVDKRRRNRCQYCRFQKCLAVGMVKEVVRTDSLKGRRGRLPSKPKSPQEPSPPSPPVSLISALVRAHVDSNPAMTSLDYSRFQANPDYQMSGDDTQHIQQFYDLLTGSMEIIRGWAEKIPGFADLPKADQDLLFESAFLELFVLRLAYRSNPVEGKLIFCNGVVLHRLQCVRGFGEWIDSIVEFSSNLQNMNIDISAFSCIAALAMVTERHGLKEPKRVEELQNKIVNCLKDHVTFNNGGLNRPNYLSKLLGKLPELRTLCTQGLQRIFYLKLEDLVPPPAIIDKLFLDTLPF
Chain of human RAR-related Orphan Receptor gamma (RORg), RORC (gene 6097) (P51449 whole entry, looked up, the tested form may be a part): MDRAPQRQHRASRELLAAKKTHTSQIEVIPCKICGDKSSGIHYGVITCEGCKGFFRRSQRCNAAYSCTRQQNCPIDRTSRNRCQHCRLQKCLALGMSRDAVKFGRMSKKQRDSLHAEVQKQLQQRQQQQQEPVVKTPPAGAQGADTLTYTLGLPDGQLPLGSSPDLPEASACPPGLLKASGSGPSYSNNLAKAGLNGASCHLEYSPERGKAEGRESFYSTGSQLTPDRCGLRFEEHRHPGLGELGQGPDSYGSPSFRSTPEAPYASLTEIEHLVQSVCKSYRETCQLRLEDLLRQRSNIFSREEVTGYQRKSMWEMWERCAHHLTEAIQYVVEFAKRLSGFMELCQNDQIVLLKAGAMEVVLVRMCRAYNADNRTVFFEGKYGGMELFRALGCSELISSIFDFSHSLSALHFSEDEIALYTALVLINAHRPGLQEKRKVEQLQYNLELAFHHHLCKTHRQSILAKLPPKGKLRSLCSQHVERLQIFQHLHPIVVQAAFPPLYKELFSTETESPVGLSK
Chain of Oxysterols receptor LXR-alpha (Homo sapiens) (Q13133 whole entry, looked up, the tested form may be a part): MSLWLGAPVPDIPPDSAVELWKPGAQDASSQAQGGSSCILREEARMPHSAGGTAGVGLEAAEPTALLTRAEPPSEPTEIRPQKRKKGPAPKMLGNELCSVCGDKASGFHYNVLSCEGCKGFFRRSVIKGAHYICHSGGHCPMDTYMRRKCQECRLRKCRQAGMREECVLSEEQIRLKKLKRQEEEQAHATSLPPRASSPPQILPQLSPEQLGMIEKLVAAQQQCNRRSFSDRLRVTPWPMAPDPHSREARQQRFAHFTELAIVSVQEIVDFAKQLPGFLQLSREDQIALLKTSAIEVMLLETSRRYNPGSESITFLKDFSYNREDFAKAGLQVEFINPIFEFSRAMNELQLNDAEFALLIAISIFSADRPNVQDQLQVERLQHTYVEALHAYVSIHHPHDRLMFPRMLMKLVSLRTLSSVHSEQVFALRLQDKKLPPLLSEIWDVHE
Chain of Retinoic acid receptor alpha (Homo sapiens) (P10276 whole entry, looked up): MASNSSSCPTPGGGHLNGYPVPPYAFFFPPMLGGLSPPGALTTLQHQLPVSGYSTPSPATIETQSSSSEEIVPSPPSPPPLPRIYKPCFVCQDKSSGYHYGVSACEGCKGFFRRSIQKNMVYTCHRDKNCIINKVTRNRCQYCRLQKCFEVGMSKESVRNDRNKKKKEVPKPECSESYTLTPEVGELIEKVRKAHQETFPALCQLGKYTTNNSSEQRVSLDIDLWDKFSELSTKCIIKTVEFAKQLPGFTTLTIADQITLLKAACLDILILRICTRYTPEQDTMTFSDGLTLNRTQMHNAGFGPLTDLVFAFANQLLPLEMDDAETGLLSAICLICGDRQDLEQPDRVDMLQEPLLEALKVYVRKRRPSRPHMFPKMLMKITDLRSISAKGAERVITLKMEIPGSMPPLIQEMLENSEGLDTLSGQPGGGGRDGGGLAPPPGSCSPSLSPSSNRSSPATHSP
Chain of Bile acid receptor (Homo sapiens) (Q96RI1 whole entry, looked up): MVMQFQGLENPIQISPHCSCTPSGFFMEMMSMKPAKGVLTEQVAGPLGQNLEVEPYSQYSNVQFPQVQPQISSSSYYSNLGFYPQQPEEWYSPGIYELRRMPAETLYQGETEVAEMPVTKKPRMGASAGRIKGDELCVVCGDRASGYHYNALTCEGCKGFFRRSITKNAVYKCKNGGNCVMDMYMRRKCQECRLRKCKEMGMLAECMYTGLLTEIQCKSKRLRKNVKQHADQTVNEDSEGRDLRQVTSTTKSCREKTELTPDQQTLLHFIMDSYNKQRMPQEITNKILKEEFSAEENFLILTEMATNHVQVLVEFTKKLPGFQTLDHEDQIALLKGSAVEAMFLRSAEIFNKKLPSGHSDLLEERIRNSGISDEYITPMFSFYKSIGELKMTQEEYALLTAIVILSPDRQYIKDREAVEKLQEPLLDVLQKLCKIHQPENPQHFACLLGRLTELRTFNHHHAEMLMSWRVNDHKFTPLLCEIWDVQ

Turning to `N#CC(c1ccccc1)c1ccccc1`, the compound was classed as inactive in test [1], in test [2], in [3], in test [4], in test [5] and in test [6]. The outcome in test [8], in [9] and in test [10] was inactive. For the same compound, the AC50 in test [7] is 4.59 µM (active).
`O=S(=O)(O)OOS(=O)(=O)O`: the call in test [3], in [11], in test [5], in [6], in test [12] and in test [13] was inactive.
As for `CCCOC(=O)c1ccccc1C(=O)OCCC`, the outcome in test [2], in test [3], in [11], in [14], in test [5] and in test [15] was inactive. Besides, the outcome in [6], in [12], in [10], in test [16] and in [17] was inactive. Besides, in test [7], the AC50 is 70.3 µM (active).
Take `N#Cc1cccc(C#N)c1`: the result in test [1], in [3], in test [11], in test [18], in [14] and in test [19] was inactive. Also, the compound was called inactive in [15], in test [20], in test [13] and in test [10].
Consider `Nc1c(Cl)c(Cl)c(Cl)c(Cl)c1Cl`, for which the result in test [1], in test [3], in [18], in test [14], in test [5] and in test [15] was inactive. For the same compound, the call in test [6], in test [20] and in [9] was inactive. Also, the AC50 in [4] is 27.3 µM (active).
Regarding `Oc1ccc(Cl)cc1`, the compound was called inactive in [1], in test [3], in [4], in [14], in test [19] and in [12]. Also, the call in test [20], in test [9], in test [13], in [16] and in test [17] was inactive.
`CCCCOC(=O)CCC(=O)OCCCC`: the result in test [1], in test [4], in test [5], in [15], in [6] and in [8] was inactive. In addition, the outcome in test [12] and in test [13] was inactive.
